PubChem BioAssay (NCATS)
Results filed as inconclusive are left out. Entries that show only a call come without a potency. Calls of active or inactive are those of the source. Unless noted, calls follow the shape of the dose curve; as a rule, active = well fitted curve in the direction sought with a large enough effect; inconclusive = small, poorly fitted or top-dose-only effect, or another doubt; inactive = no such curve, though single readings can be large; an effect the other way counts as inactive or inconclusive.

Columns and labels:
[1] = Validation screen for small molecules that induce genotoxicity in human embryonic kidney (HEK293T) cells expressing luciferase-tagged ELG1 (AID 493106)
In short: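 In this validation screen, increased ELG1-luciferase signal flags compounds causing genetic stress. HEK293T reporter cells are treated 16 hr (37 °C, 5% CO2), developed with ONE-Glo for 30 min at room temperature, and imaged on a CCD-based reader.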

[2] = biological target: ATPase family AAA domain-containing protein 5 (Homo sapiens) (UniProt Q96QE3); assay: Validation screen for small molecules that inhibit ELG1-dependent DNA repair in human embryonic kidney (HEK293T) cells expressing luciferase-tagged ELG1 (AID 493107);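 also: cells co-treated with the DNA-damaging agent 5-fluorouridine alongside compound; series mostly up to about 46 µM; inhibitors lower the ELG1-luciferase luminescence signal; nearly all actives have a fitted effect of over 70% in size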
Chain of ATPase family AAA domain-containing protein 5 (Homo sapiens) (Q96QE3 whole entry, looked up, the tested form may be a part): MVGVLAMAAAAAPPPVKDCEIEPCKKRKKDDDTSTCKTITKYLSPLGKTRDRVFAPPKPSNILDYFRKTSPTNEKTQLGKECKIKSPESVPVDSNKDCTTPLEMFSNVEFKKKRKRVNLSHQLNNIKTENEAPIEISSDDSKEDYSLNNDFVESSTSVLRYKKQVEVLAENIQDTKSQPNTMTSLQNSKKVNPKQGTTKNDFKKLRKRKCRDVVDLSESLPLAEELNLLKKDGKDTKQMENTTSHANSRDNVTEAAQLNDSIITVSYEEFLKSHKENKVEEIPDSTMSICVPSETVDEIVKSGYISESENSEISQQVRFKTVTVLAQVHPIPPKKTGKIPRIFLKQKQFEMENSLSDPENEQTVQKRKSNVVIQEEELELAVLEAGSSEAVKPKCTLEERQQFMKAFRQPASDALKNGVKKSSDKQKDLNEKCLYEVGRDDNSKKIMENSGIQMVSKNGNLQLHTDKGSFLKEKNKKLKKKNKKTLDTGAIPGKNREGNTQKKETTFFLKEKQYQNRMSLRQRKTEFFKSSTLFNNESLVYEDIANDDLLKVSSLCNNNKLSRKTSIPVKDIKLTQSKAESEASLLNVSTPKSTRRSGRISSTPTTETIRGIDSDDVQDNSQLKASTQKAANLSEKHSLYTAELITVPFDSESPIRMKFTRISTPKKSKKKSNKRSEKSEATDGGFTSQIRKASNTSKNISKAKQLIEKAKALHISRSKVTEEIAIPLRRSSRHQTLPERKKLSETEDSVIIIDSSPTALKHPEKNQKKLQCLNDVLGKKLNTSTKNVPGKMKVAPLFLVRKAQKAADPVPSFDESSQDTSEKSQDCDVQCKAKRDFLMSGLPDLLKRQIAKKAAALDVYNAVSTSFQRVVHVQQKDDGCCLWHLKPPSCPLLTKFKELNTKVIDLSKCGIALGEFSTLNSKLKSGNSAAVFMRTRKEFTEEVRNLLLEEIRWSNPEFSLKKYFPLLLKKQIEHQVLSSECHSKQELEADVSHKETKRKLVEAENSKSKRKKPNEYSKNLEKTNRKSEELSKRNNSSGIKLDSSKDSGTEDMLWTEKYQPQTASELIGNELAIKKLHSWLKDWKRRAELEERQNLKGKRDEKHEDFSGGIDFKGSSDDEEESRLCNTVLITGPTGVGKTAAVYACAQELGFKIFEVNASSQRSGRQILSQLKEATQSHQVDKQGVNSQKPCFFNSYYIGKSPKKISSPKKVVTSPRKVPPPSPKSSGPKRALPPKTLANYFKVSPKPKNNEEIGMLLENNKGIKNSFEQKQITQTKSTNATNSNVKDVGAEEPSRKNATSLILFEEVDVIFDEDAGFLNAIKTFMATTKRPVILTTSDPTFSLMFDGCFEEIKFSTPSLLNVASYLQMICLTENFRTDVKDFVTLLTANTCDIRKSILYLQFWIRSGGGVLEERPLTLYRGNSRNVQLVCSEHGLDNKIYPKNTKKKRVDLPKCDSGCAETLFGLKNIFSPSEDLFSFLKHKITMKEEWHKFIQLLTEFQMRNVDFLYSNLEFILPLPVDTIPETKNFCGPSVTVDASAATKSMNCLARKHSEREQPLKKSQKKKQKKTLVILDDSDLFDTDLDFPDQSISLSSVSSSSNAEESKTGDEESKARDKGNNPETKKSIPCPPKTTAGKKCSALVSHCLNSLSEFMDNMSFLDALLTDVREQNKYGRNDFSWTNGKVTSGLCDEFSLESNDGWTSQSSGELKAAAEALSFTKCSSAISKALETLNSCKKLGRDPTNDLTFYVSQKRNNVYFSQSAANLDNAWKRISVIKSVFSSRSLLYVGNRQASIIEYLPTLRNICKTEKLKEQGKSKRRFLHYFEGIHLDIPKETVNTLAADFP
In short: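 Compounds reducing 5-fluorouridine-driven ELG1-luciferase signal in HEK293T cells were scored; exposure lasted 16 hr at 37 °C with luminescence detected via ONE-Glo.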

[3] = biological target: Thyrotropin-releasing hormone receptor (Homo sapiens) (UniProt P34981); assay: qHTS for Small Molecule Agonists and Allosteric Enhancers of Human TRH Receptor: Validation Screen for Agonists (AID 493127;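 active = calcium activation more than 3 SD above the typical response in the agonist read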;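 also: intracellular calcium rise by fluo-8 fluorescence before TRH EC20 addition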); details: TRH receptor agonist cell assay; at 2 µM; stronger effect = higher value
Chain of Thyrotropin-releasing hormone receptor (Homo sapiens) (P34981 whole entry, looked up): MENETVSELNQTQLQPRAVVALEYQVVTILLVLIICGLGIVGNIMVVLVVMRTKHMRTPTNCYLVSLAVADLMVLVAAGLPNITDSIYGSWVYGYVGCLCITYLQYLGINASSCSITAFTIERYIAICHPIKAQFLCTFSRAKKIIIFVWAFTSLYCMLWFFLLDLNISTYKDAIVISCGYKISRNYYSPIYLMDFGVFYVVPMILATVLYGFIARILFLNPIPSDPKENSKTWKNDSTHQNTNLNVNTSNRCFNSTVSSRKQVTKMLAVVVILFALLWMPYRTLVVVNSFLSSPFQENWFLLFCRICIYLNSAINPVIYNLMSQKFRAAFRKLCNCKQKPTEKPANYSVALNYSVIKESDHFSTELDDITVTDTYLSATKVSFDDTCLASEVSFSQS
In short: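 Kinetic fluorescence assay of agonist-induced calcium release: overnight-plated TRHR cells, room-temperature fluo-8 loading, baseline then compound addition with per-second reads.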

[4] = Nrf2 qHTS screen for inhibitors: Validation (AID 493153; active = well fitted inhibition curve with a large enough effect in the main read-out, with a control signal flat, not every such curve was filed as active; also: potency is read from the fitted curve at half-maximal effect); details: Potency: luciferase luminescence; viability change: measured here: cytotoxicity max response
In short: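 In this counterscreened reporter format, each well gives two signals: CellTiter-Fluor fluorescence for cytotoxicity and ARE-luciferase luminescence for Nrf2 function. A549 ARE_Fluc cells in 5% FBS OPTI-MEM were exposed to compound titrations for 18-24 h.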

[5] = qHTS for Inhibitors of Cell Surface uPA Generation: Validation Assay (AID 493164);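 also: RAW 264.7 macrophage cells exposed to compound for 18 h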
In short: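 Compounds are titrated over seven points (2.45 nM–38.3 uM final) onto pre-plated RAW 264.7 cells and incubated for 18 h. Retained intracellular ATP, measured with ATP-Lite, indicates blocked lethal factor entry.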

[6] = biological target: Galactokinase (Homo sapiens) (UniProt P51570); assay: qHTS Validation Assay for Inhibitors of Human Galactokinase (GALK) (AID 493189)
Chain of Galactokinase (Homo sapiens) (P51570 whole entry, looked up): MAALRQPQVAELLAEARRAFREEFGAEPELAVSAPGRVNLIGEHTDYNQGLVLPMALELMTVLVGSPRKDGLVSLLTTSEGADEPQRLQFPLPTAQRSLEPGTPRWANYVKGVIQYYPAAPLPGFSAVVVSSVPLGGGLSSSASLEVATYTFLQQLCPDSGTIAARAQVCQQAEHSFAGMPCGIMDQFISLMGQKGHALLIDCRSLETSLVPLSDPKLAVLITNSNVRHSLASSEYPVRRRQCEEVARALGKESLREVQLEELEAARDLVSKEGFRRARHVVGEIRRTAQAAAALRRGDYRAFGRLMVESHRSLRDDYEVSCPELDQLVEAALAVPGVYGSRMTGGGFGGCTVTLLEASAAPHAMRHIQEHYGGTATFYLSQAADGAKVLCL
In short: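 Inhibition was measured as remaining ATP, detected by luciferase luminescence after a 1 h room-temperature reaction. Final conditions: 5 nM GALK, 100 uM galactose, 35 uM ATP, pH 8.0 HEPES buffer.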

[7] = Validation screen for small molecules that induce DNA re-replication in SW480 colon adenocarcinoma cells (AID 504364)
In short: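 Hoechst-stained SW480 nuclei, imaged at 405 nm excitation after 48 hr compound exposure, were counted for elevated DNA content as the re-replication signal.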

[8] = biological target: Peptidyl-prolyl cis-trans isomerase NIMA-interacting 1 (Homo sapiens) (UniProt Q13526); assay: qHTS Validation Assay to Find Inhibitors of Pin1 (AID 504536; active = well fitted inhibition curve with a large enough effect in the polarisation, with a control signal flat, not every such curve was filed as active; the % refers to the polarisation)
Chain of Peptidyl-prolyl cis-trans isomerase NIMA-interacting 1 (Homo sapiens) (Q13526 whole entry, looked up): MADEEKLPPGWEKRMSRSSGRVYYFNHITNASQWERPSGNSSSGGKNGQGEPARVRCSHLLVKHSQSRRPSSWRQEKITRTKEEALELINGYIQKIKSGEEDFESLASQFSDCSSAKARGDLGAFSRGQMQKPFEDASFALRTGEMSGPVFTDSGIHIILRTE
In short: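 Fluorescence polarization competition: compounds (titration) displace HiFluor-488-labeled Pin1-1b peptide from Pin1 (0.3 uM final) in pH 7.5 HEPES buffer with DTT, 10 min at room temperature; %Activity normalized to no-enzyme wells, curves fitted.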

[9] = biological target: Phosphoglycerate kinase, glycosomal (Trypanosoma brucei brucei) (UniProt P07378); assay: qHTS Validation Assay to Find Inhibitors of Phosphoglycerate Kinase (AID 504547)
Chain of Phosphoglycerate kinase, glycosomal (Trypanosoma brucei brucei) (P07378 whole entry, looked up): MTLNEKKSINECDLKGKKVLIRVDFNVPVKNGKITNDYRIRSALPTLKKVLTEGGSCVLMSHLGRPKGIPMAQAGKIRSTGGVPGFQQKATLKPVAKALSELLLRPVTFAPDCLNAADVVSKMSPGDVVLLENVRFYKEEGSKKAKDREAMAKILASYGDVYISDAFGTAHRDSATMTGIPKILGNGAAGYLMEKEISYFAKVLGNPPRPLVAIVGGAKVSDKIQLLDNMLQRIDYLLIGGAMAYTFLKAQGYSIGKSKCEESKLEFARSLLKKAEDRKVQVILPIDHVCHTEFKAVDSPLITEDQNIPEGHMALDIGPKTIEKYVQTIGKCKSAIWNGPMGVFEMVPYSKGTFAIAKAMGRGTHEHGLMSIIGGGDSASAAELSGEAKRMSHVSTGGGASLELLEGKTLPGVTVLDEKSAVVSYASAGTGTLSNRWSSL
In short: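 Compounds are pinned into the substrate/PGK mixture, and GAPDH (100nM final) is added to start the reaction by producing 1,3-BPG. After 60 minutes at room temperature, Kinase-Glo Plus is added and luminescence is measured 10 minutes later.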

[10] = biological target: phosphoglycerate mutase (Leishmania major) (UniProt Q4Q090); assay: qHTS Validation Assay to Find Inhibitors of Phosphoglycerate Mutase (AID 504548); also: series mostly up to about 58 µM
Chain of phosphoglycerate mutase (Leishmania major) (Q4Q090 1-553): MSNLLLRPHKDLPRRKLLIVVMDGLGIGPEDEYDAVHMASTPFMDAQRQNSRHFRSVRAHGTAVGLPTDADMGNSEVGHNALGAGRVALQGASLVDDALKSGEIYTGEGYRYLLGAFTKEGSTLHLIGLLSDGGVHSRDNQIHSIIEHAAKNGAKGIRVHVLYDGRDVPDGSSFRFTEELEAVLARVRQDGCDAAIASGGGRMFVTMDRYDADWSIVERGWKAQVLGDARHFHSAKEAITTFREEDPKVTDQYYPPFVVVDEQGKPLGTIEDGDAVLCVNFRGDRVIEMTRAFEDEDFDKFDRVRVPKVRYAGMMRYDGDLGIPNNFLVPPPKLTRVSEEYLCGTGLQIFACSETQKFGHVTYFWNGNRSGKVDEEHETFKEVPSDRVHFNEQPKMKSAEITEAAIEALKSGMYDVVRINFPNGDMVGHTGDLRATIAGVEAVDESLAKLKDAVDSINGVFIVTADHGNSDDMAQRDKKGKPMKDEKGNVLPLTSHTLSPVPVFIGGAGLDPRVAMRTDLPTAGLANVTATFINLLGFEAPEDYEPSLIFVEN
In short: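 Lm PGAM at 1.25 nM final with substrate in 100 mM TEA pH 7.6, 5 mM MgCl2, 0.01% Tween-20; 45 min at room temperature. Kinase-GloPlus added, 10 min, end-point luminescence read.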

CN(C)CCC=C1c2ccccc2C=Cc2ccccc21
Potency [1]: inactive
Potency [2]: inactive
activation [3]: 1.69% (inactive)
Potency [4]: inactive
viability change [4]: 1.79%
outcome [5]: inactive
Potency [6]: inactive
Potency [7]: inactive
Potency [8]: inactive
Potency [9]: inactive
outcome [10]: inactive

CN(C)c1nc(N(C)C)nc(N(C)C)n1
Potency [1]: inactive
Potency [2]: inactive
activation [3]: 0.188% (inactive)
Potency [4]: inactive
viability change [4]: 0%
outcome [5]: inactive
Potency [6]: inactive
Potency [7]: inactive
Potency [8]: inactive
Potency [9]: inactive
outcome [10]: inactive

Cc1cc(C(C)(C)C)c(O)c(C)c1CC1=NCCN1
Potency [1]: inactive
Potency [2]: inactive
activation [3]: 1.19% (inactive)
Potency [4]: inactive
viability change [4]: 1.24%
outcome [5]: inactive
Potency [6]: inactive
Potency [7]: inactive
Potency [8]: inactive
Potency [9]: inactive
outcome [10]: inactive

COc1ccc(C2CNC(=O)C2)cc1OC1CCCC1 (configuration not stated)
Potency [1]: inactive
Potency [2]: inactive
activation [3]: 0.812% (inactive)
Potency [4]: inactive
viability change [4]: 3.91%
outcome [5]: inactive
Potency [6]: inactive
Potency [7]: inactive
Potency [8]: inactive
Potency [9]: inactive
outcome [10]: inactive

CN(Cc1cnc2nc(N)nc(N)c2n1)c1ccc(C(=O)N[C@@H](CCC(=O)O)C(=O)O)cc1
Potency [1]: inactive
Potency [2]: inactive
Potency [4]: 580 nM (active)
viability change [4]: -0.856%
outcome [5]: inactive
Potency [6]: inactive
Potency [7]: inactive
Potency [9]: inactive
outcome [10]: inactive

O=C1N(c2ccccc2)c2ccccc2C1(Cc1ccncc1)Cc1ccncc1
Potency [1]: inactive
Potency [2]: inactive
activation [3]: 1.31% (inactive)
Potency [4]: inactive
viability change [4]: 10.1%
outcome [5]: inactive
Potency [6]: inactive
Potency [7]: inactive
Potency [8]: inactive
Potency [9]: inactive
outcome [10]: inactive

CN(C)CCOC(c1ccccc1)c1ccccc1
Potency [1]: inactive
Potency [2]: inactive
activation [3]: -3.31% (inactive)
Potency [4]: inactive
viability change [4]: 2.71%
outcome [5]: inactive
Potency [6]: inactive
Potency [7]: inactive
Potency [8]: inactive
Potency [9]: inactive
outcome [10]: inactive

CC(C(=O)O)c1cccc(C(=O)c2ccccc2)c1 (configuration not stated)
Potency [1]: inactive
activation [3]: 1.12% (inactive)
Potency [4]: inactive
viability change [4]: -3.76%
outcome [5]: inactive
Potency [6]: inactive
Potency [7]: inactive
Potency [8]: inactive
Potency [9]: inactive
outcome [10]: inactive

OCCN1CCN(CCCN2c3ccccc3Sc3ccc(C(F)(F)F)cc32)CC1
Potency [1]: inactive
Potency [2]: inactive
activation [3]: 1.88% (inactive)
Potency [4]: inactive
viability change [4]: 1.55%
outcome [5]: inactive
Potency [6]: inactive
Potency [7]: inactive
Potency [8]: inactive
Potency [9]: inactive
outcome [10]: inactive

CCCCc1oc2ccccc2c1C(=O)c1cc(I)c(OCCN(CC)CC)c(I)c1
Potency [1]: inactive
activation [3]: 1.56% (inactive)
Potency [4]: inactive
viability change [4]: 8.23%
Potency [6]: inactive
Potency [7]: inactive
Potency [9]: inactive
outcome [10]: inactive

CNCCCC12CCC(c3ccccc31)c1ccccc12
Potency [1]: inactive
activation [3]: 3.31% (inactive)
Potency [4]: inactive
viability change [4]: 1.81%
outcome [5]: inactive
Potency [6]: inactive
Potency [7]: inactive
Potency [8]: inactive
Potency [9]: inactive
outcome [10]: inactive

CCC1(C)CC(=O)NC1=O (configuration not stated)
Potency [1]: inactive
activation [3]: 1.44% (inactive)
Potency [4]: inactive
viability change [4]: 4.35%
outcome [5]: inactive
Potency [6]: inactive
Potency [7]: inactive
Potency [8]: inactive
Potency [9]: inactive
outcome [10]: inactive

CC(C)Cc1ccc(C(C)C(=O)O)cc1 (configuration not stated)
Potency [1]: inactive
activation [3]: 0.375% (inactive)
Potency [4]: inactive
viability change [4]: 7.62%
outcome [5]: inactive
Potency [7]: inactive
Potency [8]: inactive
Potency [9]: inactive
outcome [10]: inactive

NCCCCCC(=O)O
Potency [1]: inactive
activation [3]: 0.0625% (inactive)
Potency [4]: inactive
viability change [4]: 0%
outcome [5]: inactive
Potency [6]: inactive
Potency [7]: inactive
Potency [9]: inactive
outcome [10]: inactive

Nc1c2c(nc3ccccc13)CCCC2
Potency [1]: inactive
activation [3]: 1.31% (inactive)
Potency [4]: inactive
viability change [4]: -3.66%
outcome [5]: inactive
Potency [6]: inactive
Potency [7]: inactive
Potency [9]: inactive
outcome [10]: inactive

CN1CCN(C2=Nc3cc(Cl)ccc3Nc3ccccc32)CC1
Potency [1]: inactive
activation [3]: 3.31% (inactive)
Potency [4]: inactive
viability change [4]: -10.5%
outcome [5]: inactive
Potency [6]: inactive
Potency [7]: inactive
Potency [8]: inactive
Potency [9]: inactive
outcome [10]: inactive

NC(=O)NO
Potency [1]: inactive
activation [3]: 1.12% (inactive)
Potency [4]: inactive
viability change [4]: -1.36%
outcome [5]: inactive
Potency [6]: inactive
Potency [7]: inactive
Potency [8]: inactive
Potency [9]: inactive
outcome [10]: inactive

O=c1c(O)c(-c2ccc(O)c(O)c2)oc2cc(O)cc(O)c12
Potency [1]: inactive
activation [3]: 0.938% (inactive)
Potency [4]: inactive
viability change [4]: -9.26%
outcome [5]: inactive
Potency [6]: inactive
Potency [7]: inactive
outcome [10]: inactive

COc1ccccc1N1CCN(CC(O)COc2cccc3ccccc23)CC1 (configuration not stated)
Potency [1]: inactive
Potency [4]: inactive
viability change [4]: -28.8%
outcome [5]: inactive
Potency [6]: inactive
Potency [7]: inactive
Potency [8]: inactive
Potency [9]: inactive
outcome [10]: inactive

COc1nc(C)nc(Cl)c1NC1=NCCN1
Potency [1]: inactive
activation [3]: 0.688% (inactive)
Potency [4]: inactive
viability change [4]: 4.38%
outcome [5]: inactive
Potency [6]: inactive
Potency [7]: inactive
Potency [8]: inactive
Potency [9]: inactive
outcome [10]: inactive

NC(CO)C(=O)NNCc1ccc(O)c(O)c1O (configuration not stated)
Potency [1]: inactive
Potency [4]: inactive
viability change [4]: -7.62%
outcome [5]: inactive
Potency [6]: inactive
Potency [7]: inactive
Potency [8]: inactive
Potency [9]: inactive
outcome [10]: inactive
